Among the data in PubChem BioAssay are composite z-score and z-score values, retold here.

The test system of experiment [1] is Human papillomavirus type 1a protein E7 (residues 44-93). In words: small molecules binding HPV E7 44-93 – biochemical, small-molecule microarray, residues 44-93, 635 nm fluorescence, primary screen (AID 1108).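 Further: E7 fragment applied at 1 µg/mL in TBST for 1 h at 4 C; score combines spot fluorescence with its signal to noise ratio.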 The settings on record: fluorescence 635 nm, higher = more signal.
A short description of experiment [2]: hepatitis C replication reporter changes, two-sided – Huh7 cells, luciferase reporter, HCV replication inhibitor project, primary screen (AID 1109).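 Further: huh7 hepatoma cells harbouring a luciferase neomycin HCV replicon reporter; luciferase luminescence as measure of HCV replicon replication; test concentration not given here.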 The settings on record: Huh7 HCV replicon luciferase reporter, 48 h; higher = more signal.
For experiment [3], the target named is Left-right determination factor 2 (Homo sapiens) (UniProt O00292). In words: small molecules binding LEFTY2 protein – biochemical, small-molecule microarray, 635 nm fluorescence scan, primary screen (AID 1110). The settings on record: higher = more signal.
Sequence of Left-right determination factor 2 (Homo sapiens) (O00292 whole entry, looked up): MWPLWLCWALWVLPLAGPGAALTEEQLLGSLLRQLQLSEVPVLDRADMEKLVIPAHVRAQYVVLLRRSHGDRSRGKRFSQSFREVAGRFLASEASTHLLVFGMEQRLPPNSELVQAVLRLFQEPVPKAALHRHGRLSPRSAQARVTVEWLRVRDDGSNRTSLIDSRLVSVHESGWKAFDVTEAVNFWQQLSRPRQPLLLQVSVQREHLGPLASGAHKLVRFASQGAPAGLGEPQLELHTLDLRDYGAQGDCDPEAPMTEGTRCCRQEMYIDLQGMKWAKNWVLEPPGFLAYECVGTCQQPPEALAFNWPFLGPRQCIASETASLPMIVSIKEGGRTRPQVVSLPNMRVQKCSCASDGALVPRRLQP
In experiment [4] the target is Calmodulin-1 (Homo sapiens) (UniProt P0DP23). In words: small molecules binding calmodulin-1 with EGTA – biochemical, small-molecule microarray, Cy5-labelled CALM1, profiling panel (AID 1111).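 Further: labelled calmodulin applied in Tris saline Tween buffer holding calcium plus EGTA and DTT.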 As to conditions: Cy5-CALM1 binding fluorescence, higher = more signal.
Experiment [5] has the same target. In words: small molecules binding Ca-loaded calmodulin-1 – biochemical, small-molecule microarray, Cy5-labelled CALM1, plus calcium, artefact control for SMM control-protein annotation, profiling panel (AID 1112).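 Further: score merges spot fluorescence with signal to noise from triplicate slides.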 As to conditions: Cy5-CALM1 binding fluorescence, higher = more signal.
Experiment [6] is described as follows: probe aWnt5a binding to arrayed compounds – biochemical, biotinylated probe, 635/667 nm fluorescence, primary screen (AID 1113).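 Further: score merges 667 nm fluorescence intensity with signal-to-noise per printed feature.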 The settings on record: small-molecule microarray, higher = more signal.
Experiment [7] in a line: probe aShh binding to arrayed compounds – biochemical, biotinylated probe, 635/667 nm fluorescence, primary screen (AID 1114).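 Further: probe is biotin-labelled aShh protein from a stem cell growth factor screen; measures binding of labelled protein to compounds printed on the slide; score merges feature fluorescence at 667 nm with signal-to-noise.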 As to conditions: small-molecule microarray, higher = more signal.
The nature of experiment [8]: probe aNog binding to arrayed compounds – biochemical, biotinylated probe, 635/667 nm fluorescence, primary screen (AID 1115).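 Further: probe is biotinylated aNog protein used at 0.15 µg/mL for 1 h at 4 C; z-score combines 667 nm fluorescence of each spot with its signal to noise.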 As to conditions: small-molecule microarray, higher = more signal.
Experiment [9] concerns the target Torsin-1A-interacting protein 1 (Homo sapiens) (UniProt Q5JTV8). Kind of experiment: compound microarray binding of lysate hLAP1 – cell lysate, small-molecule microarray, COS7 lysate, 635/667 nm fluorescence, primary screen (AID 1116). The settings on record: 635 nm fluorescence, higher = more signal.
Experiment [10] addresses Alpha-bungarotoxin (Bungarus multicinctus) (UniProt P60615). In words: compounds binding labelled alpha-BTX control protein – biochemical, small-molecule microarray, Alexa647 label, 635/667 nm fluorescence, artefact control for SMM control protein annotation, profiling panel (AID 1117). The settings on record: alpha-BTX-A647 binding fluorescence, higher = more signal.

Molecules are shown by their SMILES.

Sequence of Alpha-bungarotoxin (Bungarus multicinctus) (P60615 whole entry, looked up): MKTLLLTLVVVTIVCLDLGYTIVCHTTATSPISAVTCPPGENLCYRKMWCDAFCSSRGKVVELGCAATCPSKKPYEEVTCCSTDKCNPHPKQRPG
Sequence of Torsin-1A-interacting protein 1 (Homo sapiens) (Q5JTV8 whole entry, looked up): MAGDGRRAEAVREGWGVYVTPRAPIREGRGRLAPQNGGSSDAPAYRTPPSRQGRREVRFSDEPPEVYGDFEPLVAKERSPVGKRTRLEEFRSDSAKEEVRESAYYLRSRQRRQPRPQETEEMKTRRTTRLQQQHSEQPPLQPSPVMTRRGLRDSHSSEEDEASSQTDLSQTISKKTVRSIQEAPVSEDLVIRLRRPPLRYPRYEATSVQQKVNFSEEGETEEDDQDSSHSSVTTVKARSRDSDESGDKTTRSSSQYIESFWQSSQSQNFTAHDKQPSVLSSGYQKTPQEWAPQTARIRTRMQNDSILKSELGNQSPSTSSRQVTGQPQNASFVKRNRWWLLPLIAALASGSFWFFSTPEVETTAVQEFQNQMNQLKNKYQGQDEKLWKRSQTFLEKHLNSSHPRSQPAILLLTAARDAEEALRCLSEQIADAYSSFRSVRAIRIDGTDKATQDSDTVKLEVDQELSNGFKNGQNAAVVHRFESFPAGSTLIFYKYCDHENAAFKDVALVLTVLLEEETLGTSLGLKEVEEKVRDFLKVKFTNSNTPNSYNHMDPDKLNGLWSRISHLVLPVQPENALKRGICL

Turning to `CCCCC=C[C@@H](NC(=O)c1ccc(C(F)(F)F)cc1)c1ccccc1`, the composite z-score in experiment [1] is -0.297; in experiment [3], -0.636; in [4], -0.0968; in [5], 0.382; in [6], -0.134; in experiment [7], 0.0022. For the same compound, the figures for the composite z-score in experiment [8], in [9] and in experiment [10] were 0.278, -0.946 and -1.07, respectively. The z-score in experiment [2] was -0.887.
Consider `CC(=O)c1ccc(C(O)C2C=CC3C(=O)N(C)C(=O)C3N2NC(=O)OC(C)(C)C)cc1` (stereo not given), for which the composite z-score was 0.955 in experiment [1]; 0.237 in experiment [3]; 2.2 in experiment [4]; 1.19 in experiment [5]; 0.0279 in experiment [6]; 0.207 in experiment [7]. In addition, the composite z-score in [8] was 1.7; in experiment [9], 0.486; in [10], 2.12. For the same compound, in experiment [2], the z-score is -0.859.
For the compound `C[N+](C)(C)CCCC[C@@H]1NC(=O)[C@H]2C[C@@H](C(=O)NCCCCCNC(=O)CS)[C@@H](c3ccc(O)cc3)N2C1=O`, the composite z-score is 0.727 in [1]; 0.355 in experiment [3]; 0.956 in experiment [4]; 0.213 in [5]; 0.0101 in experiment [6]; -0.0553 in experiment [7]. For the same compound, the results for the composite z-score in experiment [8], in experiment [9] and in experiment [10] were -0.373, 2.49 and -0.256, respectively. The z-score in [2] was determined as 0.215.
In the case of `CCCCC(O)C1C=CC2C(=O)NC(=O)C2N1Nc1ccc(Cl)cc1Cl` (stereo not given), the composite z-score in [1] was 0.694; in [3], -1.11; in experiment [4], 0.436; in experiment [5] it was 0.476; in experiment [6] it was 0.0915; in experiment [7], 0.0483. The composite z-score in [8] was 1.31; in experiment [9], -0.0411; in [10] it was 1.1. This compound had a z-score in experiment [2] of -1.12.
Regarding `CCOC(=O)C1=CC[C@@H](c2ccccc2)N(S(=O)(=O)C[Si](C)(C)C)[C@H]1c1ccccc1`, the composite z-score in experiment [1] was 1.38; in experiment [3], 0.618; in [4] it was 1.36; in experiment [5], 0.391; in experiment [6] it was 0.105; in experiment [7] it was -0.2. Moreover, the composite z-score was 0.509 in [8], 1.02 in experiment [9] and 1.02 in experiment [10]. This compound also gave a z-score in experiment [2] of -0.61.
Turning to `C=C(COC)C(=O)CC[C@@H](OC(=O)c1cccnc1)c1cccc(OCCO)c1`, the composite z-score in experiment [1] is 0.743; in experiment [3], -0.116; in experiment [4], -0.725; in [5], -0.89; in [6], -0.0731; in experiment [7] it was 0.0121. Besides, the results for the composite z-score in experiment [8], in experiment [9] and in [10] were 1.09, 0.295 and -0.101, respectively. This compound also registered a z-score in experiment [2] of -1.64.
Consider `CCOC(=O)C1=CC[C@@H](c2ccccc2Cl)N(S(=O)(=O)c2ccc(C)cc2)[C@H]1c1cccc(OC)c1`, for which the composite z-score in experiment [1] was 0.414; in experiment [3] it was -0.0038; in experiment [4] it was 0.107; in experiment [5] it was 0.369; in [6] it was 0.0382; in experiment [7], 0.123. Further, the composite z-score in [8] came out at 0.216; in experiment [9] it was 0.111; in [10], 0.253. The compound further came in with a z-score in [2] of -0.587.
Consider `COc1ccc([Si](C)(C)[C@@H]2[C@@H](CCO)O[C@]3(C(=O)N(Cc4ccccc4)c4ccc(N5C(=O)c6ccccc6Oc6ccccc65)cc43)[C@H]2C)cc1`, for which the composite z-score in experiment [1] is -0.175; in [3] it was -0.75; in [4], 0.417; in experiment [5] it was 0.925; in experiment [6], -0.208; in experiment [7] it was -0.0605. The composite z-score in experiment [8] is -0.0541; in experiment [9], -0.361; in [10] it was 0.367. In experiment [2], this compound displayed a z-score of -4.15.
For `C=CC[C@]1(C(=O)NCCCOC)N=C(c2ccc(OCCCO)cc2)O[C@H]1c1ccccc1`, the composite z-score in [1] is 1.44; in experiment [3], -0.916; in experiment [4], 0.287; in experiment [5], -0.484; in experiment [6] it was 0.108; in experiment [7], -0.0626. Also, the composite z-score in [8] is 0.328; in experiment [9], 1.03; in experiment [10] it was -0.0901. The compound also displayed a z-score in [2] of -1.53.
With `CC=CC(O)C1C=CC2C(=O)N(C)C(=O)C2N1NC(=O)OC(C)(C)C` (stereo not given), the composite z-score in experiment [1] is -1.08; in experiment [3], 0.478; in experiment [4], 0.127; in [5] it was -0.516; in [6], -0.101; in experiment [7] it was -0.206. Further, the composite z-score in [8] is -0.135; in [9] it was 0.512; in experiment [10], 0.277. Further, in [2], the z-score was determined as 0.381.
Take `CC[C@H](C)C(=O)O[C@H]1CC[C@]2(C)C3=C(CCC2C1(C)C)[C@]1(C)CC[C@H]([C@H](C)CCCC(C)C)[C@@]1(C)CC3` (stereo not given in full): the composite z-score in [1] is 0.758; in [3], 0.405; in [4], -0.367; in [5], -0.468; in [6], -0.0462; in experiment [7], -0.0769. The composite z-score in experiment [8] is -0.31; in experiment [9] it was 0.14; in [10], 0.332. In experiment [2], this compound displayed a z-score of -0.492.
With `CN(C)CCCC[C@@H]1NC(=O)[C@H]2C[C@@H](C(=O)O)[C@@H](c3cccc(OCCO)c3)N2C1=O`, the composite z-score in [1] is -0.226; in experiment [3], 0.494; in experiment [4], -0.526; in experiment [5], 0.16; in [6], 0.0495; in experiment [7], 0.0611. In addition, the results for the composite z-score in experiment [8], in experiment [9] and in [10] were 0.25, 0.633 and 1.47, respectively. In addition, in experiment [2], the z-score was 4.23.
